# In PubChem BioAssay (NCATS):
# Several values for one entry are separate records, joined by “and”; a condition that tells them apart may be missing. Identical values can stand only once. Inconclusive results are not listed. Unmarked numbers belong to inactive results. Activity calls are given as the source filed them. Calls come from the whole dose curve; as a rule, active = well fitted curve in the direction sought with a large enough effect; inconclusive = small, poorly fitted or top-dose-only effect, or another doubt; inactive = no such curve, though single readings can be large; an effect the other way counts as inactive or inconclusive.
# Assays:
# [1] = Viability qHTS for spleen associated tyrosine kinase inhibitor (SYKi) naive MV4-11 cells (AID 1963823); note: nearly all actives have a fitted effect of over 40% in size
# In short: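 Cells: MV4-11, SYK inhibitor naive, 500 per well. Treatment: library compounds, 72 hr, 37 C, 5% CO2. Read-out: CellTiter-Glo luminescence after 10 min RT.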
# [2] = Viability qHTS for spleen associated tyrosine kinase inhibitor (SYKi) drug resistant MV4-11 cells (AID 1963824); note: nearly all actives have a fitted effect of over 35% in size
# In short: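 SYK-inhibitor-resistant MV4-11 AML cells were seeded at 500 per well onto compound and cultured 72 hours (37 °C, 5% CO2). CellTiter-Glo was then added, and after 10 min at room temperature, luminescence gave viability.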
# [3] = Quantitative highthroughput screen to assess conditional lethalithy of NOMO1 cells grown in RPMI1640 with dialyzed fetal bovine serum (RPMI+ds) (AID 1963877); note: nearly all actives have a fitted effect of over 30% in size;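 for Viability: series mostly up to about 46 µM; 100% = DMSO control wells and 0% = empty wells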
# In short: (§1)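 Each medium arm—HPLM with 10% dialyzed FBS, or RPMI1640 with 5 mM glucose and 10% untreated or dialyzed FBS—was screened against an 11-point, 3-fold compound titration for 48 h at 37 °C, with CellTiter-Glo luminescence as endpoint.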
# [4] = Quantitative highthroughput screen to assess conditional lethalithy of NOMO1 cells grown in Human Plasma-Like Medium with dialyzed fetal bovine serum (HPLM+ds) (AID 1963878); note: nearly all actives have a fitted effect of over 35% in size;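 for Viability: 100% = DMSO wells and 0% = empty wells on each plate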
# In short: as §1
# [5] = Quantitative highthroughput screen to assess conditional lethalithy of P12 Ichikawa cells grown in Human Plasma-Like Medium with dialyzed fetal bovine serum (HPLM+ds) (AID 1963879); settings: Potency: viability; note: nearly all actives have a fitted effect of over 35% in size; for Viability: series mostly up to about 46 µM
# In short: as §1
# [6] = Quantitative highthroughput screen to assess conditional lethalithy of P12 Ichikawa cells grown in RPMI1640 with dialyzed fetal bovine serum (RPMI+ds) (AID 1963880); settings: Potency: P12-Ichikawa viability; note: nearly all actives have a fitted effect of over 35% in size;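 for Viability: 100% = DMSO wells and 0% = empty wells on each plate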
# In short: as §1
# [7] = Quantitative highthroughput screen to assess conditional lethalithy of P12 Ichikawa cells grown in RPMI1640 with untreated serum (RPMI+s) (AID 1963881); settings: Potency: viability; note: nearly all actives have a fitted effect of over 35% in size;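 for Viability: series mostly up to about 46 µM; 100% = DMSO wells and 0% = empty wells without cells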
# In short: as §1
# [8] = Cellular viability qHTS for adrenocortical cancer (ACC) cell line SW-13 (AID 1963989); settings: SW-13 ACC cells viability, CellTiter-Glo, 48 h; activity (max response): active compounds read low; note: nearly all actives have a fitted effect of over 65% in size;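 for activity (max response): cells grown in serum-free medium with ITS supplement; % is set by controls: 0 for no effect and ±100 for the full control effect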
# In short: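 Luminescent ATP read-out (CellTiter-Glo, 20 min at room temperature) measured metabolically competent SW-13 cells after 48 h compound treatment. Final concentrations spanned up to 46 uM; bortezomib served as positive control.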
# [9] = Cellular viability qHTS for adrenocortical cancer (ACC) cell line NCI-H295R (AID 1963990); note: nearly all actives have a fitted effect of over 60% in size;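 for activity change, negative = viability loss: 0% = DMSO only wells and -100% = full killing with cytotoxic reference compound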
# In short: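 IC50 and maximal efficacy derive from four-parameter logistic modelling of titration curves, with reads scaled between DMSO-only wells (0%) and doxorubicin hydrochloride (100% inhibition). Compounds spanned up to 46 uM over 48 h.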
# [10] = Quantitative highthroughput screen to assess conditional lethalithy of SEM cells grown in Human Plasma-Like Medium with dialyzed fetal bovine serum (HPLM+ds) (AID 1963882); note: nearly all actives have a fitted effect of over 35% in size; for Viability: series mostly up to about 46 µM
# In short: as §1
# [11] = Quantitative highthroughput screen to assess conditional lethalithy of SEM cells grown in RPMI1640 with dialyzed fetal bovine serum (RPMI+ds) (AID 1963884); note: nearly all actives have a fitted effect of over 35% in size;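 for Viability: series mostly up to about 46 µM; 100% = DMSO control wells and 0% = empty wells without cells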
# In short: as §1
# [12] = Quantitative highthroughput screen to assess conditional lethalithy of SEM cells grown in RPMI1640 with unreated serum (RPMI+s) (AID 1963883); note: nearly all actives have a fitted effect of over 35% in size;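 for Viability: 100% = DMSO wells and 0% = empty wells without cells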
# In short: as §1
# Potency is the fitted concentration of half-maximal effect.
Compound,Potency [1],Potency [2],Potency [3],Potency [4],Potency [5],Potency [6],Potency [7],Potency [8],Potency [9],Potency [10],Potency [11],activity (max response) [8],Potency [12],"activity change, negative = viability loss [9]"
COc1cc(Nc2ncc(F)c(Nc3ccc4c(n3)N(COP(=O)(O)O)C(=O)C(C)(C)O4)n2)cc(OC)c1OC,92 nM (active) and 259 nM (active) and 83.3 nM (active),130 nM (active) and 461 nM (active) and 148 nM (active),inactive,inactive,inactive,inactive,inactive,14.1 µM (active),15.8 µM (active),–,–,–,–,–
COc1cc(NCc2ccc3nc(N)nc(N)c3c2C)cc(OC)c1OC,1.05 µM (active),42.2 nM (active) and 1.05 µM (active),10500 nM (active),–,2350 nM (active),10500 nM (active),18700 nM (active),10.3 nM (active) and 1.12 µM (active),14.6 nM (active) and 2.82 µM (active),–,–,–,–,–
CCOC(=O)[C@H](CCc1ccccc1)N[C@H]1CS[C@H](c2cccs2)CN(CC(=O)O)C1=O,7.42 µM (active),13.3 µM (active) and 5.9 µM (active),13200 nM (active),5260 nM (active),8330 nM (active),14800 nM (active),9350 nM (active),–,inactive,inactive,inactive,6.33% and 0.504%,–,–
Cc1ccccc1-n1c(Cn2nc(-c3cccc(O)c3)c3c(N)ncnc32)nc2cccc(C)c2c1=O,6.61 µM (active),11.6 µM (active),2350 nM (active),1660 nM (active),2960 nM (active),–,–,–,–,inactive,inactive,–,inactive,–
NNC(=O)c1ccncc1,inactive,inactive,inactive,inactive,16600 nM (active),–,–,–,inactive,inactive,–,13.1% and -0.369%,inactive,–
NS(=O)(=O)c1ccc(Nc2nc(OCC3CCCCC3)c3[nH]cnc3n2)cc1,0.58 µM (active),0.651 µM (active),590 nM (active),–,46.9 nM (active),296 nM (active),372 nM (active),22.4 µM (active),–,469 nM (active),469 nM (active),–,296 nM (active),–
Cn1c(=O)n(-c2ccc(C(C)(C)C#N)cc2)c2c3cc(-c4cnc5ccccc5c4)ccc3ncc21,0.027 µM (active),164 nM (active) and 60.5 nM (active),296 nM (active),–,1050 nM (active),1660 nM (active),2090 nM (active),–,0.0751 µM (active),235 nM (active),372 nM (active),–,166 nM (active),–
COC(=O)[C@H](CCCN=C(N)N)NS(=O)(=O)c1ccc(C)cc1,inactive,inactive,inactive,6620 nM (active),inactive,–,inactive,–,inactive,–,–,6.08%,–,–
CCCCCCCCCCCCc1ccc(S(=O)(=O)Nc2nncs2)cc1,16.4 µM (active),inactive,inactive,7430 nM (active),–,–,inactive,–,inactive,inactive,6620 nM (active),-13.1%,3320 nM (active),–
Cc1cnc(NC(=O)Nc2cc(Br)c(C)cc2OC[C@@H]2CNCCO2)cn1,1.32 µM (active),1.18 µM (active),1660 nM (active),1180 nM (active),–,13200 nM (active),–,–,2.51 µM (active),526 nM (active),590 nM (active),–,935 nM (active),–
NC(=O)[C@@H](CCC(F)(F)F)N(Cc1ccc(-c2ncon2)cc1F)S(=O)(=O)c1ccc(Cl)cc1,20.9 µM (active),18.6 µM (active),–,20900 nM (active),–,–,–,28.2 µM (active),–,23500 nM (active),18700 nM (active),–,16600 nM (active),–
Cn1cc(C2=C(c3c4n(c5ccccc35)CCC(CN)C4)C(=O)NC2=O)c2ccccc21 (centres undefined),2.15 µM (active),2.7 µM (active),18700 nM (active),–,–,–,–,–,–,10500 nM (active),11800 nM (active),-20.5%,–,-2.33% [at 9.17 µM]
c1nc2nc(Nc3ccc(N4CCOCC4)cc3)nc(NC3CCCCC3)c2[nH]1,224 nM (active) and 209 nM (active),317 nM (active) and 366 nM (active),–,14800 nM (active),3320 nM (active),–,2640 nM (active),–,2.82 µM (active),–,2350 nM (active),–,2350 nM (active),–
